Shown are actives, neighbours in structure and some others; about 3.8% of the full set was active somewhere.
PAFAH2 FP inh – inhibitors of human PAFAH2. Q99487. recombinant PAFAH2, FP-rhodamine activity probe, fluorescence polarization. inhibition, % at 3.39 µM. actives 0.99% (n = 340,000);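 active means inhibition above the mean over all tested compounds plus 3 SD, cut at about 30% in these data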;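 further: inhibitors block probe labeling of enzyme so polarization drops; 0% = enzyme with DMSO and 100% = wells lacking PAFAH2 protein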
PAFAH1B3 inh – blocks human PAF acetylhydrolase 1B catalytic subunit 3. Q15102. recombinant PAFAH1B3, FP-rhodamine probe, fluorescence polarization. inhibition, % at 3.39 µM. actives 0.28% (n = 340,000). AID 492972;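 active means inhibition above the screen-wide average of all tested compounds plus 3 SD, cut at about 25% in these data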;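 further: 0% = enzyme with DMSO only and 100% = wells lacking PAFAH1B3 protein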
Target sequence (Q15102 whole entry, looked up): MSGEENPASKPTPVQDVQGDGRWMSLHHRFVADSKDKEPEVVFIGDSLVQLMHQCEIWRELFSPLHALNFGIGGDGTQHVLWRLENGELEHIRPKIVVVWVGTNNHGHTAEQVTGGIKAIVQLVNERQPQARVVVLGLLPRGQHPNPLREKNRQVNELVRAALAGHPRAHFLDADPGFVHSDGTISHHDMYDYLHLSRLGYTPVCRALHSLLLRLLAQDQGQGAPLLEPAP
PAFAH1B2 inh – blocks human PAF acetylhydrolase 1b catalytic subunit 2; recombinant PAFAH1B2, FP-rhodamine activity probe, fluorescence polarization; inhibition, % at 3.39 µM; actives 1.2% (n = 340,000);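 active means inhibition above the mean of all tested compounds plus 3 SD, cut at about 24% in these data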;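 further: 0% = enzyme with DMSO and 100% = wells lacking PAFAH1B2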
Target sequence (P68402 whole entry, looked up): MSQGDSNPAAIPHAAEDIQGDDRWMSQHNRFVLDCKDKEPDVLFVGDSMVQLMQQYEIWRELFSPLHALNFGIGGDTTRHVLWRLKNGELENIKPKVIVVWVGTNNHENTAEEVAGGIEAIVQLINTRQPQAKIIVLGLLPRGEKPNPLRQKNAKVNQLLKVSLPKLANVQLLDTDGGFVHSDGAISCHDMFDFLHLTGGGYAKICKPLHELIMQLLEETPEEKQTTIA
PfM18AAP inh-1 – PfM18AAP enzyme inhibition. recombinant PfM18AAP, H-Glu-NHMec fluorogenic cleavage. inhibition, % at 7.35 µM. actives 1.2% (n = 290,000);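 active means inhibition above the campaign mean inhibition over all tested compounds plus 3 SD, cut at about 28% in these data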;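 further: 0% = plate median of test compound wells and 100% = 2 mM ZnCl2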
pPAFAH inh – inhibitors of human plasma PAF acetylhydrolase (pPAFAH); Q13093; inhibition, % at 3.39 µM; actives 1.5% (n = 330,000); recombinant pPAFAH, FP-rhodamine probe fluorescence polarization;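 active means inhibition above the mean inhibition across the screen plus 3 SD, cut at about 25% in these data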;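 further: inhibitors block binding of the rhodamine activity-based probe so polarization drops; 0% = enzyme with DMSO and 100% = wells lacking pPAFAH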
Pemphigus Ab inh – blocks pemphigus antibody binding to human desmoglein-3; DSG3-coupled beads, scFv-anti-DSG3-GFP binding, flow cytometry; hits give low values; actives 0.48% (n = 310,000); binding (percent of control), % at 10 µM; AID 588358;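 active means binding more than 3 SD below its plate's average and above zero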;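 further: hits lower antibody fragment binding to DSG3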
PfM18AAP inh-2 – confirmation of Plasmodium falciparum M18 aspartyl aminopeptidase inhibitors; shares compounds with PfM18AAP inh-1; recombinant PfM18AAP, H-Glu-NHMec fluorogenic cleavage; actives 28% (n = 2,400); inhibition, % at 7.35 µM;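 active means mean inhibition over replicate wells above the hit cutoff set for the earlier primary screen, cut at about 29% in these data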;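 further: 0% = median of test compound wells and 100% = 2 mM ZnCl2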
CTSL1 confirm – Cathepsin L (human) inhibition, confirmation; inhibition, % at 5.96 µM; shares compounds with PfM18AAP inh-1; AID 2178; 2,400 tested, under 10 active; purified cathepsin L1, Z-Leu-Arg-MCA fluorescence;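 active means average inhibition across replicates above the hit cutoff set in the earlier primary screen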;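 further: 0% = median of test compound wells and 100% = Z-Phe-Ala-diazomethylketone 1 µM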
The depositor's hits bear a star; . = no result given.

SMILES	PAFAH2 FP inh	PAFAH1B3 inh	PAFAH1B2 inh	PfM18AAP inh-1	pPAFAH inh	Pemphigus Ab inh	PfM18AAP inh-2	CTSL1 confirm
CC1CCC2(CC1)NC(=S)N(c1ccccc1)N2 (centres undefined)	1	4	7	45*	1	111	-24	2
O=C(CCCCCCC(=O)NCc1ccccc1)NCc1ccccc1	-1	9	4	-2	4	123	.	.
Cc1ccc(S(=O)(=O)Nc2cc(=O)[nH]c(SCc3ccccc3Cl)n2)cc1	-2	5	-1	-4	-9	101	.	.
O=C(Nn1cnnc1)c1cc([N+](=O)[O-])cc([N+](=O)[O-])c1	1	3	-4	45*	-1	110	49*	-3
COc1ccc(-c2cn(-c3ccc(C)c(C)c3)c(=S)[nH]2)cc1OC	10	12	0	32*	10	93	6	-2
CCn1c(CSc2ncn[nH]2)nc2cc(C(=O)O)ccc21	12	-1	5	48*	8	98	9	6
CCCCN(C(=O)COc1ccc(F)cc1)c1c(N)n(CC(C)C)c(=O)[nH]c1=O	.	.	.	.	.	97	.	.
CCOC(=O)N1CCN(S(=O)(=O)c2ccc(C(=O)NNc3nc4c(C)cc(C)cc4s3)cc2)CC1	.	.	.	39*	32*	.	-31	4
COC(=O)c1cc(NCc2cccs2)ccc1N1CCOCC1	13	-5	5	1	6	97	.	.
COc1cc(N/N=C/c2ccccc2O)ncn1	-12	4	-2	41*	4	109	-18	4
CSCCC(NC(=O)c1ccccc1Br)C(=O)NNC(=O)C1COc2ccccc2O1 (centres undefined)	-8	7	4	.	.	105	.	.
Cc1cccc(C)c1NC(=S)NCCc1ccc(O)c(O)c1	-1	8	3	73*	12	.	50*	-7
CCc1ccc(NC(=O)Nn2cnnc2)cc1	3	-2	1	55*	-5	103	30*	-4
CC1(C)CN(C2CCCCC2)C(=O)[C@H]1CC(=O)Nc1ccc(Br)cc1	.	.	.	.	.	98	.	.
O=[N+]([O-])c1cccc(-c2cn(-c3ccccc3)c(=S)[nH]2)c1	3	-3	5	50*	2	82	50*	-4
COc1ccccc1CNc1nc(C)c(C(=O)N(C)C)s1	-13	2	5	34*	.	.	-35	1
COCCn1c(=S)[nH]c2ccc(N(C)C)cc2c1=O	-24	11	3	40*	6	99	-3	2
C=CCN(CC=C)C(=O)c1cc(Cl)ccc1[N+](=O)[O-]	-1	12	4	-3	0	100	.	.
Nn1c(SCC(=O)Nc2ccccc2Oc2ccccc2)nnc1C1CC1	3	8	1	.	.	104	.	.
CCN(Cc1ccc(N(C)C)cc1)C(C)C(=O)Nc1ccc(S(=O)(=O)N2CCCC2)cc1 (centres undefined)	-2	2	4	.	1	115	.	.
O=C(O)CCCC(=O)Nc1ccc(Br)cc1C(=O)O	-5	8	27*	-11	-3	112	.	.
O=C(N/N=C/c1ccc(O)c(O)c1)NC12CC3CC(CC(C3)C1)C2	18	1	16	48*	16	94	13	-1
Cc1ccc(CNC(=O)CSc2nc(=O)n3ccc(C)cc3n2)cc1	.	.	.	.	.	104	.	.
CC(=Nc1ccccc1)C1=C(O)C(Cc2cccc(F)c2)NC1=O (centres undefined)	.	.	.	.	.	113	.	.
CCNC(=S)N1CCC(C(=O)c2ccc(F)cc2)CC1	.	.	.	.	.	97	.	.
SMILES	PAFAH2 FP inh	PAFAH1B3 inh	PAFAH1B2 inh	PfM18AAP inh-1	pPAFAH inh	Pemphigus Ab inh	PfM18AAP inh-2	CTSL1 confirm
Cc1nnc(-c2ccc(Oc3ccc(Br)cc3)c([N+](=O)[O-])c2)o1	-3	-14	8	33*	16	.	-55	-1
Nc1c(Cl)cc(-c2[nH]c3cc(C(=O)NCCO)ccc3c(=O)c2O)cc1Cl	-27	36*	26*	40*	19	92	-4	1
Cc1ccccc1SCc1noc(C(=O)NCC2CCCO2)c1C(=O)O (centres undefined)	26	4	9	-6	4	102	.	.
Cc1ccsc1C(=O)NNC(=O)Nc1ccc(Cl)c(Cl)c1	4	2	2	41*	-4	100	28	0
Cc1nnc(N/N=C/c2c(Cl)cccc2Cl)n1N	7	-4	6	51*	-1	285	-52	4
COc1ccccc1N1CCN(C(=O)Cc2c(C(=O)O)[nH]c3ccc(Cl)cc23)CC1	8	8	7	2	6	111	.	.
C=CCn1c(-c2cc3cccc(OC)c3o2)n[nH]c1=S	0	4	1	33*	4	.	-10	1
Cc1noc(NS(=O)(=O)c2ccc(NC(=O)C(Cl)(Cl)Cl)cc2)c1C	3	-3	7	1	-2	106	.	.
CCN(C(=O)COC(=O)c1ccccc1Oc1ccccc1)c1c(N)n(Cc2ccccc2)c(=O)[nH]c1=O	2	-9	-1	.	.	.	.	.
COCC(=O)N(CCc1ccc(OC)c(OC)c1)Cc1cc2cc(C)ccc2nc1Cl	-3	0	4	0	1	97	.	.
CCOc1cc(C2NC(=O)NC2=O)ccc1O (centres undefined)	-1	3	6	35*	2	.	-42	-5
Cc1cc(C)c2c(N)c(C(=O)NCc3ccco3)sc2n1	2	7	3	36*	6	103	-55	-4
CCc1ccc(NC(=O)COC(=O)CCC2CCCC2)cc1	20	10	8	.	22	97	.	.
CCc1nnc(NC(=O)CSc2nnc(CNC(=O)c3cc(OC)c(OC)c(OC)c3)o2)s1	9	6	1	41*	3	102	-46	-1
CC(C)CN(C(=O)COC(=O)C(C)N1C(=O)c2ccccc2C1=O)c1c(N)n(Cc2ccccc2)c(=O)[nH]c1=O (centres undefined)	5	3	3	.	7	99	.	.
Cc1cc(NN)nc(NS(=O)(=O)c2ccccc2Cl)n1	4	7	4	39*	4	105	-2	2
COc1ccc(O)c(/C=N/NC(=O)c2cc(=O)[nH]c3ccccc23)c1	0	14	3	17	6	97	.	.
Cc1ccc(S(=O)(=O)Oc2ccccc2)cc1	-5	5	12	.	.	89	.	.
CCCCOCCOC(=O)C1OC1(C)c1ccccc1 (centres undefined)	.	.	.	.	.	109	.	.
O=C1OC(C(=O)Nc2ccccc2)Cc2ccccc21 (centres undefined)	49*	6	2	-3	25*	103	.	.

Screening data (PubChem)
